The target of test [1] is N-terminal Xaa-Pro-Lys N-methyltransferase 1 (Homo sapiens) (UniProt Q9BV86). Briefly: qHTS Assay for Inhibitors of N-terminal methyltransferase 1 (NTMT1): LOPAC validation of the NTMT1 SAHH-coupled ThioGlo3 Assay (AID 1347143).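 Also: SAH from peptide methylation measured as thiol fluorescence via SAHH coupling and ThioGlo3; nearly all actives have a fitted effect of over 70% in size.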 Also: potency is read from the fitted curve at half-maximal effect. The method in brief:
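In this qHTS pilot against the LOPAC set, 125nM NTMT1 met compounds tested at multiple concentrations, and fluorescence was normalized to background.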
A general note: qHTS replaces the single test concentration by a dilution series.

The nature of test [2]: qHTS of pediatric cancer cell lines to identify multiple opportunities for drug repurposing: Confirmatory screen for U-2 OS cells (AID 1347122). Also: nearly all actives have a fitted effect of over 65% in size. Summed up: (§1)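 Cells (500-1,000/well) in growth media were settled 5 h at 37 degrees C, then given compounds for 48 h. Viability was read as CellTiter-Glo luminescence. Primary runs used MIPE at 11 points (0.78 nM-46 µM) and NPC at 8 points (0.59 nM-46 µM); follow-ups used 11 points.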

The nature of test [3]: qHTS of pediatric cancer cell lines to identify multiple opportunities for drug repurposing: Confirmatory screen for Rh41 cells (AID 1347123).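 Also: 48 h compound exposure; nearly all actives have a fitted effect of over 60% in size.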 The method in brief:
as §1

Test [4] can be described thus: qHTS of pediatric cancer cell lines to identify multiple opportunities for drug repurposing: Confirmatory screen for OHS-50 cells (AID 1347128).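 Also: compound exposure lasted 48 h at 37 degrees C; nearly all actives have a fitted effect of over 55% in size.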 Summed up:
as §1

Test [5] is described as follows: qHTS of pediatric cancer cell lines to identify multiple opportunities for drug repurposing: Confirmatory screen for SK-N-SH cells (AID 1347129).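 Also: cells exposed to compound for 48 h before viability read; nearly all actives have a fitted effect of over 60% in size.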 The method in brief: as §1

SMILES strings stand for the structures. Records with an inconclusive call do not appear. Where a call stands in place of a potency, no number is given. Calls of active or inactive are those of the source. Calls follow the shape of the dose curve; as a rule, active = well fitted curve in the direction sought with a large enough effect; inconclusive = small, poorly fitted or top-dose-only effect, or another doubt; inactive = no such curve, though single readings can be large; an effect the other way counts as inactive or inconclusive.

N-terminal Xaa-Pro-Lys N-methyltransferase 1 (Homo sapiens), sequence (Q9BV86 whole entry, looked up): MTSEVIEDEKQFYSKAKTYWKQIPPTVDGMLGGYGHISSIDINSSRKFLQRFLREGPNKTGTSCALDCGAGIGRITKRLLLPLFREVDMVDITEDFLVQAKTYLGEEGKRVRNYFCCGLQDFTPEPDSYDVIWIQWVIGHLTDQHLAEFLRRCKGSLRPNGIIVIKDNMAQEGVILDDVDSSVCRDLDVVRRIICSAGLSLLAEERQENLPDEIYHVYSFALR

Take `C=CC(N)CCC(=O)O` (stereo unspecified): the Potency result in test [1] was “inactive”.

As for `COc1cc2c(CCNC(C)=O)c[nH]c2cc1Cl`, the Potency result in test [1] is “inactive”.

With `COc1cccc(OC)c1OCCNCC1COc2ccccc2O1` (stereo unspecified), the Potency result in test [1] is “inactive”.

Regarding `O=C(CCCCCN1CCN(c2ccccc2-c2ccccc2)CC1)NC1CCCc2ccccc21` (stereo unspecified), the Potency in test [1] was 79.4 µM (active).

Regarding `Nc1nc(Nc2ccccc2)nc2c1ncn2[C@@H]1O[C@H](CO)C(O)[C@H]1O` (stereo partly specified), the Potency in test [1] is 39.8 µM (active).

Turning to `CCOC(=O)c1ccccc1O`, the Potency result in test [2], in test [3], in test [4] and in test [5] was “inactive” each time.

As for `CS(=O)(=O)c1ccc(-n2nc(C(F)(F)F)cc2-c2ccc(F)cc2)cc1`, the Potency result in test [1] was “inactive”.

In the case of `Nc1nc(OCC2CCCCC2)c2[nH]cnc2n1`, the Potency result in test [1] is “inactive”.

For the compound `Nc1nc(Cl)nc2c1ncn2[C@@H]1O[C@H](CO)C(O)[C@H]1O` (stereo partly specified), in test [1], the Potency entry was “inactive”.

For `CNc1ncnc2c1ncn2[C@@H]1O[C@H](CO)C(O)[C@H]1O` (stereo partly specified), in test [1], the Potency entry is “inactive”.

For the compound `Oc1cc(O)cc(/C=C/c2ccc(O)c(O)c2)c1`, in test [1], the Potency is 35.5 µM (active).

For `COc1cc(C(O)CO)ccc1OS(=O)(=O)O` (stereo unspecified), the Potency entry in test [1] was “inactive”.

In the case of `Cc1cn([C@H]2CC(N=[N+]=[N-])[C@@H](CO)O2)c(=O)[nH]c1=O` (stereo partly specified), the Potency result in test [1] is “inactive”.

`COc1ccccc1CNCCCCCCNCCCCCCCCNCCCCCCNCc1ccccc1OC`: the Potency in test [1] was 35.5 µM (active).

For the compound `CC(C)c1cccc(C(C)C)c1N1C(=O)c2ccc(O)cc2C1=O`, the Potency result in test [1] is “inactive”.

For the compound `O=C(Nc1ccc2[nH]ncc2c1)C1CCC1`, the Potency entry in test [1] is “inactive”.

Turning to `Oc1ccccc1O`, the Potency in test [1] was 44.7 µM (active).

On to `COc1ccc2c(c1)CCC1C2CC[C@@]2(C)C1CC[C@@H]2NCCCCCCN1C(=O)CCC1=O` (stereo partly specified), for which the Potency entry in test [1] is “inactive”.

Turning to `CN1[C@@H](CC(=O)c2ccccc2)CCC[C@H]1C[C@H](O)c1ccccc1`, in test [1], the Potency result is “inactive”.

For the compound `O=C(O)CC1CCCc2ccccc2C1O` (stereo unspecified), the Potency entry in test [1] was “inactive”.

Turning to `CC(=O)/C=C1\C(=O)N(C)c2ccccc21`, the Potency in test [1] was 28.2 µM (active).

Take `NC[C@@H]1O[C@H](C23CC4CC(CC(C4)C2)C3)Cc2c1ccc(O)c2O`: in test [1], the Potency was 50.1 µM (active).

As for `Nc1ccn([C@H]2O[C@H](CO)[C@@H](O)C2(F)F)c(=O)n1`, the Potency result in test [1] is “inactive”.

Turning to `C=CCc1cccc(/C=N/NC(=O)CN2CCN(Cc3ccccc3)CC2)c1O`, the Potency result in test [1] was “inactive”.

On to `CO/N=C(\C(=O)N[C@@H]1C(=O)N2C(C(=O)O)=C(COC(C)=O)CS[C@H]12)c1csc(N)n1` (stereo in doubt), for which, in test [1], the Potency entry is “inactive”.

On to `NC[C@H]1O[C@@H](n2cnc3c(N)ncnc32)[C@H](O)[C@@H]1O`, for which the Potency entry in test [1] was “inactive”.

Consider `CCCCCCCCc1ccc(-c2ccc(C(=O)O)cc2)cc1`, for which the Potency in test [1] is 50.1 µM (active).

In the case of `COC(=O)c1c(C)[nH]c(C)c1C(=O)c1ccccc1Cc1ccccc1`, the Potency result in test [1] is “inactive”.

For the compound `N[C@H](CCCP(=O)(O)O)C(=O)O`, the Potency result in test [1] is “inactive”.

On to `Nc1nc(SCc2ccc([N+](=O)[O-])cc2)c2ncn([C@@H]3O[C@H](CO)C(O)[C@H]3O)c2n1` (stereo partly specified), for which the Potency result in test [1] is “inactive”.

Take `O=C(/C=C/c1ccc(O)c(O)c1)OCCc1ccccc1`: the Potency in test [1] was 35.5 µM (active).

As to `CC(C)NC[C@H](O)COc1cccc2[nH]ccc12`, the Potency entry in test [1] is “inactive”.

Take `Nc1nc2c(ncn2[C@@H]2O[C@H](CO)[C@@H](O)[C@@H]2O)c(=O)[nH]1`: in test [1], the Potency result was “inactive”.

`N[C@@H](CC(=O)O)C(=O)O`: the Potency result in test [1] was “inactive”.

Regarding `CC(=O)N[C@H](C(=O)O)C(C)(C)SN=O`, in test [1], the Potency result was “inactive”.

Consider `O=C(Nc1ccncc1)c1cc([N+](=O)[O-])ccc1Cl`, for which the Potency result in test [1] was “inactive”.

Consider `CC[C@H]1OC(=O)[C@H](C)C(O[C@H]2C[C@@](C)(OC)[C@@H](O)[C@H](C)O2)[C@H](C)[C@@H](OC2O[C@H](C)C[C@H](N(C)C)[C@H]2O)[C@](C)(O)C[C@@H](C)CN(C)[C@H](C)[C@@H](O)[C@]1(C)O` (stereo partly specified), for which the Potency entry in test [1] was “inactive”.

As for `CN(C)C(N)=NCCC[C@H](N)C(=O)O`, the Potency result in test [1] was “inactive”.

Consider `CC1CN(S(=O)(=O)c2cccc3cnccc23)CCN1` (stereo unspecified), for which the Potency entry in test [1] is “inactive”.

As for `CN(CCCOc1ccc(Cc2ccccc2)cc1)CCC(=O)O`, the Potency entry in test [1] was “inactive”.

Turning to `O=c1[nH]c2cc(C(F)(F)F)ccc2n1-c1cc(C(F)(F)F)ccc1O`, the Potency result in test [1] was “inactive”.

Regarding `CN1CCc2cccc3c2C1Cc1ccc(O)c(O)c1-3` (stereo unspecified), the Potency in test [1] is 20 µM (active).

Consider `S=c1[nH]c(-c2ccccc2)cn1-c1ccccc1`, for which, in test [1], the Potency is 6.31 µM (active).

In the case of `C=C[C@H]1CN2CC[C@@H]1C[C@H]2[C@H](O)c1ccnc2ccc(OC)cc12`, in test [1], the Potency is 56.2 µM (active).

For the compound `C#C[C@]1(O)CC[C@H]2[C@@H]3CCC4=Cc5oncc5CC4(C)[C@H]3CCC21C` (stereo partly specified), the Potency entry in test [1] was “inactive”.

For `O=C(Nc1ccccc1)c1cc([N+](=O)[O-])ccc1Cl`, the Potency entry in test [1] was “inactive”.

Consider `O=Nc1ccc2oc(=O)ccc2c1`, for which, in test [1], the Potency is 4.47 µM (active).

Turning to `N#C/C(=C\c1ccc(O)c(O)c1)C(=O)c1ccc(O)c(O)c1`, the Potency in test [1] is 31.6 µM (active).

The record behind these values is PubChem BioAssay (NCATS).
